Measured values reported in PubChem BioAssay (Tox21).
“And” between values parts separate entries of the source, which are not always exact repeats. Equal entries are not always repeated. Inconclusive results are not listed. Some structures have more than one record in an assay (separate samples or runs), and their calls can disagree. The source made the active and inactive calls. Calls come from the whole dose curve; as a rule, active = well fitted curve in the direction sought with a large enough effect in the repeat runs; inconclusive = weak or mixed curves; inactive = no such curve, though single readings can be large; an effect the other way counts as inactive or inconclusive.

Assays:
[1] = qHTS RealTime-Glo MT Cell Viability Assay in HEK293 cells - 16 hour (AID 1224872); note: nearly all actives have a fitted effect of over 50% in size
In short: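 Luminescence generated by NanoLuc from substrate produced by living HEK293 cells served as the viability signal. Each value reflects the reading at its stated time point during continuous 40 h compound exposure at 37 C.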

[2] = qHTS RealTime-Glo MT Cell Viability Assay in HepG2 cells - 8 hour (AID 1224873); note: nearly all actives have a fitted effect of over 55% in size
In short: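 Real-time viability: cells seeded at 600 per well together with NanoLuc and cell-permeant prosubstrate, compounds added after 5 h incubation. Luminescence tracked at 0, 8, 16, 24, 32 and 40 h of exposure.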

[3] = qHTS RealTime-Glo MT Cell Viability Assay in HEK293 cells - 40 hour (AID 1224874); conditions: RealTime-Glo luminescence; max response: stronger effect = lower value; note: nearly all actives have a fitted effect of over 50% in size; for max response: % is set by controls: 0 for no effect and ±100 for the full control effect
In short: (§1)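 600 cells/well were plated with the nonlytic NanoLuc/prosubstrate reagent, pre-incubated 5 h, then given 23 nL of compound in DMSO. Incubation at 37 C for 40 h, with luminescence from viable-cell-reduced substrate read repeatedly from 0 h.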

[4] = A CellTox Green Cytotoxicity Assay to monitor cytotoxicity in HepG2 cells - 16 hour (AID 1224876); note: nearly all actives have a fitted effect of over 45% in size
In short: (§2)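 HepG2 cells, 600/well, preincubated 5 h with CellTox Green dye, then exposed to Tox21 compounds in DMSO at 37 C for up to 40 h. Dead-cell DNA fluorescence read at the indicated time point.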

[5] = qHTS RealTime-Glo MT Cell Viability Assay in HepG2 cells - 32 hour (AID 1224877); note: nearly all actives have a fitted effect of over 55% in size
In short: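 Tox21 10K library screened in qHTS format on HepG2 cells carrying RealTime-Glo reagents. Compounds were added after a 5 h preincubation, and the luminescent signal from continuous culture was measured repeatedly during 40 h treatment.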

[6] = A CellTox Green Cytotoxicity Assay to monitor cytotoxicity in HepG2 cells - 24 hour (AID 1224878); note: nearly all actives have a fitted effect of over 45% in size; for Cytotoxicity: % is set by controls: 0 for no effect and ±100 for the full control effect
In short: as §2

[7] = A CellTox Green Cytotoxicity Assay to monitor cytotoxicity in HepG2 cells - 40 hour (AID 1224879); note: nearly all actives have a fitted effect of over 40% in size
In short: as §2

[8] = qHTS RealTime-Glo MT Cell Viability Assay in HEK293 cells - 0 hour (AID 1224880); note: nearly all actives have a fitted effect of over 45% in size
In short: as §1

[9] = A CellTox Green Cytotoxicity Assay to monitor cytotoxicity in HEK293 cells - 32 hour (AID 1224881); note: nearly all actives have a fitted effect of over 40% in size
In short: (§3)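 HEK293 cells, 600/well, were preincubated 5 hours and then exposed to compounds at 37 C for up to 40 hours. A cell-impermeant cyanine dye staining dead-cell DNA was read by fluorescence at 0, 8, 16, 24, 32 and 40 h time points.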

[10] = A CellTox Green Cytotoxicity Assay to monitor cytotoxicity in HEK293 cells - 24 hour (AID 1224875); note: nearly all actives have a fitted effect of over 45% in size
In short: as §3
Potency is the fitted concentration of half-maximal effect.

COc1cccc2c1C(=O)c1c(O)c3c(c(O)c1C2=O)C[C@@](O)(C(C)=O)C[C@@H]3O[C@H]1C[C@H](N)[C@H](O)[C@H](C)O1
active: Potency [1] 6.2 µM and 151 nM | Potency [2] 49.3 µM | Potency [3] 62 nM and 3 nM | Potency [5] 22 µM
inactive: Potency [4] | Potency [6] | Potency [7] | Potency [8]
43.9 µM (active) and inactive: Potency [9]

CCCCCCCC/C=C\CCCCCCCCN
active: Potency [1] 21.3 µM | Potency [10] 21.3 µM | Potency [9] 23.9 µM

CN(C)CCN1CCN(c2cccc(Cl)c2)C1=O
inactive: Potency [2] | Potency [10] | Potency [4] | Potency [5] | Potency [6] | Potency [7] | Potency [8] | Potency [9]

CCC(C)n1ncn(-c2ccc(N3CCN(c4ccc(OC[C@H]5CO[C@](Cn6cncn6)(c6ccc(Cl)cc6Cl)O5)cc4)CC3)cc2)c1=O (stereo partly drawn)
inactive: Potency [2] | Potency [10] | Potency [4] | Potency [6] | Potency [7] | Potency [8] | Potency [9]

CCCCCC(C)OC(=O)COc1ccc(Cl)c2cccnc12 (stereo not drawn)
inactive: Potency [2] | max response [3] -19.2% | Potency [10] | Potency [4] | Potency [5] | Potency [8]

CCC(C)(CCC(C)C)C(=O)[O][Sn]([CH3])([CH3])[O]C(=O)C(C)(CC)CCC(C)C (stereo not drawn)
inactive: Potency [2] | max response [3] 0.738% | Potency [10] | Potency [4] | Potency [5] | Potency [6] | Potency [7] | Potency [8] | Potency [9]

Oc1cc(Cl)cc(Cl)c1Cl
active: Potency [9] 50.2 µM
inactive: Potency [2] | Potency [4] | Potency [5] | Potency [6] | Potency [7] | Potency [8]

OCCN1CCN(CCCN2c3ccccc3Sc3ccc(C(F)(F)F)cc32)CC1
active: Potency [6] 26.8 µM | Potency [7] 26.8 µM

COc1cc(/C=C/c2ccccc2)oc(=O)c1
inactive: Potency [2] | Potency [10] | Potency [4] | Potency [5] | Potency [6] | Potency [7] | Potency [8] | Potency [9]

Cc1ccc(O)c(O)c1
inactive: Potency [2] | Potency [4] | Potency [5] | Potency [6] | Potency [8]

CCC(=O)C(=O)CC
inactive: Potency [2] | Potency [10] | Potency [4] | Potency [5] | Potency [6] | Potency [7] | Potency [8] | Potency [9]

O=C1OC2(c3ccc(O)cc3Oc3cc(O)ccc32)c2ccc(N=C=S)cc21
active: Potency [10] 17.7 µM | Potency [4] 15.8 µM | Potency [6] 15.8 µM | Potency [7] 15.8 µM | Potency [8] 44.4 µM | Potency [9] 17.7 µM

Cc1cc(C(C)(C)C)c(O)c(C)c1Cn1c(=O)n(Cc2c(C)cc(C(C)(C)C)c(O)c2C)c(=O)n(Cc2c(C)cc(C(C)(C)C)c(O)c2C)c1=O
inactive: Potency [10] | Potency [4] | Potency [6] | Potency [7] | Potency [8] | Potency [9]
active: Potency [3] 21.9 µM

COc1ccc2cc1Oc1ccc(cc1)C[C@H]1c3c(cc4c(c3Oc3cc5c(cc3OC)CCN(C)[C@@H]5C2)OCO4)CCN1C
active: Potency [4] 19 µM | Potency [5] 23.9 µM | Potency [6] 23.9 µM | Potency [7] 21.3 µM
inactive: Potency [8]

C#C[C@]1(OC(C)=O)CC[C@H]2[C@@H]3CCC4=C[C@@H](OC(C)=O)CC[C@@H]4[C@H]3CC[C@@]21C
inactive: Potency [2] | Potency [10] | Potency [4] | Potency [5] | Potency [6] | Potency [7] | Potency [8]
active: Potency [3] 21.3 µM

CC[N+](CC)(CC)CCOC(=O)C(C1CCCC1)C1CCCC1
inactive: Potency [2] | Potency [10] | Potency [4] | Potency [5] | Potency [6] | Potency [7] | Potency [8] | Potency [9]

[Cl][Pt-2]([Cl])([Cl])[Cl]
inactive: Potency [2] | Potency [10] | Potency [4] | Potency [5] | Potency [6] | Potency [7] | Potency [8] | Potency [9]

c1ccc(C(O[C@@H]2CCCN(CCc3ccc4c(c3)OCO4)C2)c2ccccc2)cc1
inactive: Potency [2] | Potency [10] | Potency [4] | Potency [5] | Potency [6] | Potency [8] | Potency [9]

COCCOc1cc2cc(C(=O)NC3CCN(C(C)C)CC3)n(CC(=O)Nc3ccc(Cl)cn3)c2cn1
inactive: Potency [2] | max response [3] -25.3% | Potency [10] | Potency [4] | Potency [5] | Potency [6] | Potency [7] | Potency [8] | Potency [9]

Cc1c2ccccc2c(C)c2c1ccc1ccccc12
active: Potency [10] 49 µM | Potency [9] 43.6 µM
inactive: Potency [2] | Potency [4] | Potency [5] | Potency [6] | Potency [7] | Potency [8]
